Only some compounds are listed: those with a hit (about 2.3% of all), similar ones and a draw of the others.
A549 viability: Nrf2 qHTS screen for inhibitors: counterscreen for cytotoxicity | A549 ARE-Fluc cells, CellTiter-Fluor viability, 18-24 h | 0.16% of 390,000 active | Potency, µM (titrated, usually from 46 µM), without a hit: at the highest dose activity change, negative = cytotoxicity, usual class: inhibitors; also: potency is read from the fitted curve at half-maximal effect; % is scaled to controls: 0 for no effect and ±100 for the full control effect
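A549 ARE_Fluc cells in 5% FBS OPTI-MEM were exposed to compounds in concentration-response for 18-24 h at 37 deg C. Viability was read by CellTiter-Fluor fluorescence (Ex 405/Em 525) after 30 min, before the luciferase read.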
Nrf2 block: Nrf2 qHTS screen for inhibitors | AID 504444, 2011 | A549 ARE-Fluc reporter, luciferase luminescence, 18-24 h | 2.1% of 360,000 active | Potency, µM (highest dose often 46 µM), without a hit: at the top dose activity change, negative = inhibition, usual class: inhibitors; also: potency is read from the fitted curve at half-maximal effect; % is scaled to controls: 0 for no effect and ±100 for the full control effect; nearly all actives have a fitted effect of over 60% in size
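Nrf2 activity is the BugLite luminescence, read 15 min after reagent at room temperature, following CellTiter-Fluor cytotoxicity readout (30 min, 37C). Compound titrations were applied for 18-24 h to 5000 A549 ARE_Fluc cells/well in 5% FBS OPTI-MEM.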
IL2 activator: qHTS of IL-2 Activators. AID 652025, 2013. IL-2 activation reporter assay, cell-based qHTS; stimulated with anti-CD3/CD4/CD28 beads; in transgenic mouse T cells. 0.065% of 360,000 active. activation, % (series mostly up to about 46 µM); in the data active = activation above about 50%; inconclusive = mostly about 30% to 49%; also: 0% is about no effect
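EGFP and DsRed fluorescence is measured by plate cytometry in unstimulated transgenic mouse T cells exposed to compound for 60 minutes, then stimulated 18 hours at 37 degrees C with anti-CD3/anti-CD4 beads plus anti-CD28.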
Nrf2 activator: qHTS of Nrf2 Activators; 0.31% of 410,000 active; AID 624171, 2012; AREc32 ARE-luciferase reporter (MCF7-derived line), luminescence, 24 h; Potency, µM (doses to about 46.1 µM), inactives show top-dose activation, hits mostly activators; also: potency is read from the fitted curve at half-maximal effect; % of control where 0% means no effect; nearly all actives have a fitted effect of over 65% in size
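Quantitative high-throughput format: AREc32 reporter cells, 1000 per well, received compound by pin transfer and were incubated 24 hr at 37 deg C, 5% CO2, before Steady-Glo luminescence detection.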
* = called active by the depositor; ? = inconclusive; · = no result given; [ ] = another dose, or the depositor's remark. Unless noted, calls follow the shape of the dose curve; as a rule, active = well fitted curve in the direction sought with a large enough effect; inconclusive = small, poorly fitted or top-dose-only effect, or another doubt; inactive = no such curve, though single readings can be large; an effect the other way counts as inactive or inconclusive.

SMILES | A549 viability | Nrf2 block | IL2 activator | Nrf2 activator
O=C(Nc1ccc(Cl)cc1Cl)c1cc(S(=O)(=O)N2CCN(c3ccccc3F)CC2)ccc1F | -1% | · | · | 0%
CN1C(=O)/C(=C2/C=Cc3ccccc3N2CCCS(=O)(=O)O)SC1=S | 21µM* | -8% | -3 | 8%
CCC(Cn1nnc2ccccc2c1=O)NC(=O)Nc1cccc(C)c1C (configuration not stated) | 3% | 18% | · | 0%
CCOc1ccc(CCNC(=O)CCn2ccc3cc(S(=O)(=O)N4CCCC4)ccc32)cc1 | -8% | 26µM* | -3 | 3%
COc1cc2nc(C3CCC3)nc(N3CCN(c4ccccc4OC)CC3)c2cc1OC | ? | 18µM* | -1 | -2%
CCN1C(=O)/C(=C/C=C2/SCCN2C)SC1=S | -18% | ? | -1 | 3%
O=C1Cc2cc(S(=O)(=O)N3CCN(c4ccc([N+](=O)[O-])cc4)CC3)ccc2N1 | -4% | 31% | · | ·
Cc1ccc(CN2CCSc3ccc(C(=O)Nc4ccc(F)cc4F)cc32)cc1 | 11% | 3% | · | 8%
Cc1cc(NC(=O)COC(=O)C(Nc2ccc(C(F)(F)F)cc2Cl)C(C)C)no1 (configuration not stated) | 23µM* | 23µM* | -2 | 0%
NC(=NCCc1c[nH]c2ccccc12)NS(=O)(=O)c1ccc2ccccc2c1 | ? | 16µM* | -2 | 5%
O=S(=O)(/C=C/c1ccccc1)Oc1ccccc1 | -5% | -15% | -2 | 13µM*
Cc1ccc(C2CC(=O)Nc3cc4c(cc32)OCCO4)cc1Br (configuration not stated) | -4% | 18µM* | · | 0%
CCc1nc2ccccc2c(C(=O)OCC(=O)Nc2cccc(S(=O)(=O)NC3=NCCCCC3)c2)c1C | -25% | 16µM* | -2 | -2%
COc1ccccc1NS(=O)(=O)c1cc(NC(=O)c2ccncc2)ccc1N1CCCC1 | -16% | 21µM* | -1 | 2%
CCN(Cc1ccccc1)C(=O)C1CCC(CNS(=O)(=O)c2ccc3c(c2)CCCC(=O)N3)CC1 (configuration not stated) | 5% | ? | · | 10%
Cc1ccc(-c2nnc(SCC(=O)NCCC(C)C)nc2-c2ccc(C)cc2)cc1 | ? | ? | · | 0%
Cc1ccnc(NC(=O)c2cccc(S(=O)(=O)N3CCN(c4ccccc4)CC3)c2)c1 | -1% | ? | -1 | -1%
O=C(COC(=O)c1ccc2ccccc2n1)Nc1cccc(S(=O)(=O)NC2=NCCCCC2)c1 | -7% | 5% | 3 | 0%
CCN1C(C(=O)c2ccccc2)=C(OC(=O)c2ccc(Cl)cc2)c2ccccc2S1(=O)=O | ? | 21µM* | · | -1%
Cc1ccc(NC(=O)C2CCN(S(=O)(=O)c3ccccc3)CC2)cc1 | -10% | 15µM* | -5 | 0%
O=C(Nc1cc(S(=O)(=O)N2CCOCC2)ccc1O)c1ccc(NS(=O)(=O)c2ccc(Cl)s2)cc1 | -1% | 2% | 0 | 0%
Cc1cccc(NC(=O)c2ccc(S(=O)(=O)NCc3cccnc3)cc2)c1 | -18% | 12µM* | 5 | 0%
O=C(NCCC1=CCCCC1)c1ccc(Cl)c(S(=O)(=O)N2CCCCC2)c1 | 3% | 15µM* | -5 | 0%
CN(C)c1ccc(/C=C/c2cccc[n+]2[O-])cc1 | -6% | 10% | 3 | 0%
COc1cccc(NC(=O)COc2ncnc3sc(C)c(C)c23)c1 | -2% | -1% | 0 | 3%
SMILES | A549 viability | Nrf2 block | IL2 activator | Nrf2 activator
C=CCn1c(C)cc(C(=O)Cn2nc(C(=O)O)c3ccccc3c2=O)c1C | -1% | 15µM* | 1 | 4%
CCOc1cccc(C(=O)N(Cc2ccc(C)o2)C2CCS(=O)(=O)C2)c1 (configuration not stated) | 14% | 0% | · | -1%
CCCCCn1c(N2CCC(Cc3ccccc3)CC2)nc2c1c(=O)[nH]c(=O)n2C | ? | 23µM* | -4 | -1%
COc1ccc(C2CC(=O)N(Cc3ccc(F)cc3)c3ccccc3S2)cc1OC (configuration not stated) | -3% | ? | · | -1%
COc1ccc(-c2cc(C(=O)Nc3cccc(O)c3)on2)cc1OC | -6% | 24% | · | 4%
CCC(=O)N1CCN(c2ccc(NC(=O)COc3ccc(C)cc3C)cc2)CC1 | -7% | ? | 0 | 0%
CCc1ccc(NC(=O)Cn2nnc(-c3ccccc3N)n2)cc1 | 3% | 4% | · | 4%
CCN(CC)C(=O)c1sc2c(c1C)c(=O)n(Cc1ccccc1)c(=O)n2Cc1ccccc1C | -20% | · | · | 6%
Cc1nc(N2CCCCC2)sc1C(=O)c1ccc(SCCO)c([N+](=O)[O-])c1 | ? | 21µM* | -7 | 4%
CCOC(=O)CSc1nc2ccc(NC(=O)COc3ccccc3C)cc2s1 | -1% | -2% | · | 0%
COc1ccc2c(c1)CCc1c(C(=O)Nc3c(C)nn(Cc4ccc(C)cc4)c3C)noc1-2 | -18% | 15µM* | · | -1%
CC(C)N(C(=O)CSc1ccc(S(=O)(=O)N2CCCCC2)cn1)c1ccccc1 | -1% | 9.2µM* | 0 | 0%
CC1(C)Cc2c(sc3[nH]c(=S)n(Cc4ccccc4)c(=O)c23)CO1 | ? | 16µM* | -1 | 0%
CCN(C(=O)c1cc2c(s1)-c1c(C)cccc1OC2)c1cc(C)ccc1C | 0% | ? | · | 6%
CC(=O)c1c(C)[nH]c(C(=O)Nc2nc(-c3ccc(-c4ccccc4)cc3)cs2)c1C | ? | 23µM* | 0 | 0%
COc1ccc(NC(=O)c2sccc2-n2cccc2)cc1 | -1% | -17% | 2 | ?
CC(C)(C)OC(=O)N(CCc1ccccc1)Cc1cccc(OCc2cccc(NC(=O)C3CCC3)c2)c1 | -3% | ? | 0 | 4%
N#CC(c1ccc(F)cc1)c1ccc(C(=O)c2ccc(F)cc2)cc1 (configuration not stated) | -11% | 15µM* | 0 | 4%
C/C(=N\N=C(N)N)c1cc(Cl)ccc1Cl | ? | 16µM* | 4 | 4%
CCn1c(CNC(=O)COc2ccc(C(C)C)cc2)nnc1SCC(=O)Nc1ccccc1F | -13% | ? | -1 | 0%
CCOC(=O)c1cc(C(=O)NCc2ccc(Cl)cc2Cl)nn1C | -17% | 21µM* | 1 | 0%
Cc1cc(=O)n(Cc2cccc(Cl)c2)c2c1c(C)nn2C | 8% | -23% | · | 0%
CC(O)C(NS(=O)(=O)c1ccc(Cl)cc1)C(=O)OCC(=O)c1ccc2c(c1)NC(=O)CO2 (configuration not stated) | -4% | 10% | 1 | 0%
COc1ccc(OC)c(C2CC(=O)c3c([nH]c(C(=O)OCc4ccc(C)cc4)c3C)C2)c1 (configuration not stated) | -3% | -2% | · | -1%
O=C(COc1ccccc1/C=C1\SC(=S)NC1=O)Nc1ccc(F)cc1 | ? | 23µM* | -1 | ?
CCCC(=O)NC(c1ccc(Cl)cc1Cl)c1ccc2cccnc2c1O (configuration not stated) | -18% | 23µM* | 1 | -1%
COc1ccc(-c2nc(NC(=O)Cn3cnnn3)sc2C)cc1 | -2% | 3% | 1 | 1%

Assay outcomes as filed in PubChem.
